Source: PubChem BioAssay (NCI)
About 83,000 compounds went through this panel and 20% of them were active in at least one assay; those are over-represented in the sample as a whole.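 Cells were grown in 96-well plates and exposed to the test compound at a single concentration for 48 hours; results are reported as percent growth, with values below 10 considered active.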 Unmarked numbers belong to inactive results. Calls of active or inactive are those of the source.

What was measured:
Assay in all cases: NCI-60 one-dose screen, 48 h (100 = growth as untreated, 0 = no growth, -100 = all killed)
Settings in all cases: 10 µM unless noted
HT29 colon = system: HT29 colon
SNB-75 CNS = system: SNB-75 CNS
SNB-19 CNS = system: SNB-19 CNS
U251 CNS = system: U251 CNS
PC-3 prostate = system: PC-3 prostate
SK-MEL-5 melanoma = system: SK-MEL-5 melanoma
UACC-62 melanoma = system: UACC-62 melanoma
LOX IMVI melanoma = system: LOX IMVI melanoma
SK-MEL-28 melanoma = system: SK-MEL-28 melanoma
SK-MEL-2 melanoma = system: SK-MEL-2 melanoma
EKVX NSCLC = system: EKVX NSCLC
SN12C renal = system: SN12C renal
UO-31 renal = system: UO-31 renal
TK-10 renal = system: TK-10 renal
ACHN renal = system: ACHN renal
CAKI-1 renal = system: CAKI-1 renal
A498 renal = system: A498 renal
CCRF-CEM leukemia = system: CCRF-CEM leukemia
MOLT-4 leukemia = system: MOLT-4 leukemia
SR leukemia = system: SR leukemia

Row | Structure (SMILES) | growth (HT29 colon) | growth (SNB-75 CNS) | growth (SNB-19 CNS) | growth (U251 CNS) | growth (PC-3 prostate) | growth (SK-MEL-5 melanoma) | growth (UACC-62 melanoma) | growth (LOX IMVI melanoma) | growth (SK-MEL-28 melanoma) | growth (SK-MEL-2 melanoma) | growth (EKVX NSCLC) | growth (SN12C renal) | growth (UO-31 renal) | growth (TK-10 renal) | growth (ACHN renal) | growth (CAKI-1 renal) | growth (A498 renal) | growth (CCRF-CEM leukemia) | growth (MOLT-4 leukemia) | growth (SR leukemia)
1 | O=C(COC(=O)[C@H](C[Se][Se]C[C@H](NC(=O)c1ccc(Br)cc1F)C(=O)OCC(=O)c1ccc(F)cc1)NC(=O)c1ccc(Br)cc1F)c1ccc(F)cc1 | 3.66% (active) | -100% (active) | -86.3% (active) | -100% (active) | -51.6% (active) | -18.8% (active) | -4.12% (active) | -83% (active) | -90.6% (active) | -58.9% (active) | -69.9% (active) | -100% (active) | -100% (active) | -97.6% (active) | -75.7% (active) | -91.4% (active) | -2.67% (active) | -56.2% (active) | -30% (active) | -39.3% (active)
2 | CC(=O)NCCSC(=O)C(=O)SCCNC(C)=O | 120% | 93% | 104% | 108% | 109% | 104% | 99.4% | 104% | 118% | 19% | 101% | 99.4% | 95.7% | 128% | 108% | 105% | 104% | 119% | 112% | 114%
3 | Cc1nn(-c2ccccc2)c(Cl)c1C(CC(=O)c1ccc(Cl)cc1)CC(=O)c1ccc(Cl)cc1 | 77% | 86.8% | 82.4% | 82.2% | 73.1% | 89.7% | 82.4% | 81.8% | 112% | 89.1% | 94.8% | 85.2% | 76.7% | 104% | 88.4% | 76.4% | 66.9% | – | – | –
4 | COc1ccc2c(c1)nc(N)c1c3cc(C)c(C)cc3cn21 | 37.9% | 92.8% | 77.5% | 53.9% | 90.3% | 58.8% | 44% | 75.4% | 81.1% | 84.4% | 72% | 84.1% | 59.6% | 108% | 71.4% | 59.2% | 79.7% | 70.9% | 69.2% | –
5 | COC(=O)[C@]1(CCSC)N[C@H](c2cn(-c3ccccc3)nc2C)[C@@H]2C(=O)N(c3ccc(C)cc3)C(=O)[C@@H]21 | 99.7% | 93.3% | 97.8% | 95.7% | 98.1% | 115% | 102% | 97.9% | 109% | 101% | 106% | 101% | 77.5% | 104% | 90.7% | 93.9% | 77.2% | – | – | –
6 | Cc1nn(-c2ccc(Cl)cc2)c2nc3c(nc12)c(=O)oc1ccccc13 | 99.7% | 92.1% | 100% | 93.9% | 106% | 114% | 102% | 101% | 110% | 107% | 108% | 101% | 101% | 107% | 99.8% | 98.3% | 95% | – | – | –
7 | COc1ccc2c(c1)nc(N)c1c3ccccc3cn21 | 73.8% | 67.6% | 83.4% | 72.8% | 84% | 50.8% | 58.7% | 74.3% | 78.8% | 83.8% | 72.7% | 89.6% | 59% | 125% | 81.1% | 68.5% | 75.2% | 74.5% | 73.8% | –
8 | COC(=O)[C@]1(CCSC)N[C@H](c2cn(-c3ccccc3)nc2C)[C@@H]2C(=O)N(c3ccccc3)C(=O)[C@@H]21 | 103% | 86% | 109% | 105% | 101% | 101% | 102% | 96.1% | 109% | 121% | 107% | 103% | 90.9% | 118% | 113% | 101% | 93% | – | – | –
9 | Cc1nn(-c2ccc(Cl)cc2)c2nc3c(nc12)C(=O)C(=O)c1ccccc1-3 | 4.77% (active) | -2.08% (active) | 62.4% | 77.5% | 73.9% | 43.8% | 73.3% | 62.6% | 67.2% | 99.1% | 64% | 78.7% | 59.8% | 144% | 81.2% | 69.8% | 59.4% | – | – | –
10 | COc1ccc2c(c1)nc(N)c1c3cc(OC)c(OC)cc3cn21 | 9.28% (active) | 57.1% | 62.2% | 30.6% | 53.1% | 34.1% | 22.1% | 53.2% | 57.5% | 47.7% | 73.1% | 56.4% | 49.8% | 48.9% | 46.4% | 28.5% | 35.9% | 47.1% | 76.4% | –
11 | OC(CCC(O)(c1ccccc1)c1ccccc1)(c1ccccc1)c1ccccc1 | 78.4% | 83.9% | 106% | 87.7% | 24.4% | 90.6% | 62.2% | 71.4% | 112% | 97.5% | 58.8% | 88% | 74.7% | 107% | 100% | 44.4% | 60.2% | 33.5% | 18.5% | 79.6%
12 | Nc1nc(N)c([N+](=O)[O-])c(=O)[nH]1 | 98.6% | 106% | 108% | 102% | 94.5% | 102% | 105% | 105% | 107% | 84.2% | 121% | 105% | 80.8% | 94.6% | 98.7% | 104% | 97.9% | 93.1% | 111% | 106%
13 | COc1cc2cn3c4ccc(O)cc4nc(N)c3c2cc1OC | 24.3% | 2.21% (active) | 20.5% | 4.61% (active) | 35.8% | -54.9% (active) | -59.4% (active) | -40.5% (active) | 39% | 21.2% | 48.7% | 18.6% | 1.49% (active) | 50.4% | -3.69% (active) | -4.04% (active) | -14.4% (active) | 21.1% | 8.22% (active) | –
14 | Cc1nn(-c2ccc(Cl)cc2)c2nc3c(nc12)C(=O)c1ccccc1-3 | 65.1% | 95.5% | 87.2% | 47% | 54.9% | 65.8% | 55.2% | 51.2% | 28.4% | 79.7% | 49.6% | 78.8% | 110% | 94.1% | 65.1% | 82.9% | -3.2% (active) | – | – | –
15 | C=Cc1nn2c(CCC(=O)c3nc4ccccc4[nH]3)nnc2s1 | 105% | 110% | 107% | 104% | 98% | 98.2% | 102% | 95% | 113% | 97.5% | 106% | 101% | 76.2% | 131% | 96.2% | 96.7% | 135% | 104% | 102% | –
16 | O=C(CCc1nnc2sc(Cc3ccccc3Cl)nn12)c1nc2ccccc2[nH]1 | 99.4% | 78.7% | 96.2% | 97% | 85.5% | 91.8% | 83.9% | 87.9% | 110% | 93% | 91.7% | 91.8% | 63% | 144% | 84.7% | 89% | 92.3% | 96.1% | 72.9% | –
17 | COC(=O)[C@]1(C(C)C)N[C@H](c2cn(-c3ccccc3)nc2-c2ccccc2)[C@@H]2C(=O)N(c3ccc(Cl)cc3)C(=O)[C@@H]21 | 98.1% | 86.1% | 99.1% | 97.4% | 89.9% | 101% | 101% | 92.1% | 114% | 86.9% | 102% | 97.3% | 59.5% | 113% | 93.9% | 77.5% | 107% | – | – | –
